# Only some compounds are listed: those with a hit (about 3.2% of all), similar ones and a draw of the others.
# pS6 MEF inh: reduces mTORC1 signaling in Tsc2 and p53 null MEF cells; Tsc2-/- p53-/- MEF, phospho-rpS6 immunofluorescence/PI, 24 h; AID 493208; 44,000 tested, 0.78% active; Potency, µM (titrated, usually from 38.3 µM), for the others: at the top dose activity change, negative = inhibition, usual class: inhibitors;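 further: plate controls were DMSO for no effect and rapamycin for full effect; nearly all actives have a fitted effect of over 50% in size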
#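 Readout is phospho-S6 Alexa 488 signal normalized to PI per well, reported as % active cells with thresholds set from rapamycin (7.5 nM) and DMSO controls. Cells: Tsc2-/-, p53-/- MEFs, 24 hrs compound at 37 C; PI cell number serves as viability.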
# PMP22 txn prim: PMP22 gene transcription modulation; Potency, µM (highest dose often 57.5 µM), for inactives: at the top dose activity change, negative = inhibition, hits mostly inhibitors; 43,000 tested, 2% active; S16 Pmp22-F2sN Schwann cells, FLuc/NLuc coincidence luminescence, 24 h; AID 1508649; active means clear falling dose curves in both reporters; inconclusive means both reporters move, but less clearly or upward; inactive means either reporter flat; the % is the NLuc reporter signal
#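 Rat S16 Pmp22-F2sN cells, 500-1,000/well in phenol red-free DMEM + 10% FBS, compound-treated 24 h (37C, 5% CO2). Luminescence: FLuc read, Stop&Glo added, NLuc read.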
# p53null 32C tox: kills p53 null cells at the permissive temperature; H1299-neo p53 null cells, ATP luminescence, 24 h, 32C; Potency, µM (doses to about 46.1 µM), for the others: top-dose activity change, negative = cytotoxicity, usual class: cytotoxic; 55,000 tested, 0.62% active; AID 903;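 further: 0% = DMSO only and -100% = full killing by 100 µM tamoxifen; nearly all actives have a fitted effect of over 55% in size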
#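 Overnight 37C seeding (600 cells/well) of H1299-neo preceded a 24 hr, 32C exposure to compounds up to 46 uM. ATP levels, read by luminescence after 20 min at RT, indicated surviving cells.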
# S16 viability: cytotoxicity in S16 Pmp22-F2sN Schwann cells; S16 Pmp22-F2sN Schwann cells viability, CellTiter-Glo, 24 h; Potency, µM (series often up to 57.5 µM), without a hit: at the highest dose activity change, negative = cytotoxicity, most hits filed as cytotoxic; 43,000 tested, 0.48% active; further: nearly all actives have a fitted effect of over 65% in size
#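 Used to flag compounds lowering reporter output through toxicity, this quantitative HTS measures ATP-based CellTiter-Glo luminescence in S16 Pmp22-F2sN Schwann cells after 24 h compound exposure at 37C.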
# p53null 39C kill: kills p53 null cells at the nonpermissive temperature; H1299 p53-null (neo) cells, 39C, ATPlite viability, 24 h; Potency, µM (series often up to 46.1 µM), for the others: at the top dose activity, negative = cell killing, most hits filed as cytotoxic; 55,000 tested, 0.97% active;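 further: 0% = DMSO only and -100% = full killing by 100 µM tamoxifen; nearly all actives have a fitted effect of over 50% in size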
#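 Concentration-response (up to 46 uM) was run for 24 h at the nonpermissive 39C on H1299-p53A138V or H1299-neo cells. ATP content was measured with ATPlite luminescence. AC50 values were Hill-modeled after normalizing between DMSO and 100 uM tamoxifen killing.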
# * = called active by the depositor; u = inconclusive; x = not tested or not shown. Unless noted, the call rests on the fitted dose curve; in most records, active means well fitted curve in the direction sought with a large enough effect; inconclusive means small, poorly fitted or top-dose-only effect, or another doubt; inactive means no such curve, though single readings can be large; an effect the other way counts as inactive or inconclusive. Unless noted, on the % scale 0 is the no-effect control and ±100 the full control effect; potency means the concentration at half of the fitted maximal effect.
SMILES,pS6 MEF inh,PMP22 txn prim,p53null 32C tox,S16 viability,p53null 39C kill
O=S(=O)(Nc1ccc(Br)cc1)c1ccc2nc(-c3ccccc3)[nH]c2c1,11.7%,u,-0.9%,-29.6%,u
c1ccc(-c2nc(-c3ccccn3)no2)cc1,x,x,5.62µM*,x,7.94µM*
CCOc1ccccc1/C=C/c1onc(C)c1S(=O)(=O)N1CCC(C(=O)N(CC)CC)CC1,-5.2%,u,36.9%,u,10.1%
COc1cccc(C(=O)Nc2cccc(-c3cn4ccsc4n3)c2)c1OC,0.4%,5.2%,-28.8%,-8.2%,12.6µM*
CCCCS(=O)(=O)c1oc(-c2ccc(F)cc2)nc1S(=O)(=O)c1ccc(C)cc1,4.14µM*,8.43µM*,15.8µM*,u,u
COC(=O)c1c(C)oc2ccc(N(C(=O)c3ccncc3)S(=O)(=O)c3cc(C)ccc3C)cc12,u,12.1µM*,77.8%,u,90.7%
CCN(CC)CCNC(=O)CSc1nc2nc(C)c(Cc3ccccc3)c(C)n2n1,0.4%,12.4%,3.0%,4.0%,27.0%
CCc1ccc2oc(C(=O)Nc3nc(-c4ccc(F)cc4)ns3)c(C)c2c1,2.3%,-29.9%,-15.6%,0.2%,-24.6%
CCOc1cc(CNCCSc2nnnn2C)cc(Cl)c1OCc1ccc(Cl)cc1,16.5µM*,u,u,-12.5%,11.2µM*
COCCCNC(=O)c1oc2c(c1C)-c1nn(Cc3cccc(Cl)c3)cc1CC2,7.1%,u,19.5%,u,17.8µM*
Cn1cc(CN(C(=O)Nc2ccc(Cl)c(Cl)c2)C2CCCCC2)c2ccccc21,-8.8%,-85.4%,3.9%,19.9%,8.1%
CS(=O)(=O)c1ncc(Cl)c(C(=O)N2CCN(c3cccc(Cl)c3)CC2)n1,0.465µM*,u,14.1µM*,3.16µM*,-95.3%
O=C(Nc1ccc2oc(-c3cc(Br)ccc3Cl)nc2c1)c1ccc2ccccc2c1,-13.6%,u,-9.4%,22.4µM*,u
COc1ccc(CNC(=O)c2nc(SC(C)C)ncc2Cl)cc1,-7.2%,-54.8%,1.9%,-3.9%,-5.8%
Cc1cc(Nc2cccc(Cl)c2)nc2ccc(NC(=O)c3cccc(N(C)C)c3)cc12,-7.2%,-71.1%,-0.1%,-17.1%,3.3%
CCOc1ccc(OCC)c(Nc2nc3ccc(C(=O)c4ccccc4)cc3n3cnnc23)c1,-5.8%,-26.3%,-0.5%,-0.1%,u
COC(=O)c1c(NC(=O)CCCOc2cccc(C)c2)sc2c1C(C(=O)OC)CC2 (stereo unspecified),-3.1%,-13.3%,5.6%,1.3%,9.7%
Cc1c(C(=O)OC2CCCCCC2)[nH]c2c1C(=O)CC(c1ccccc1Cl)C2 (stereo unspecified),-24.5%,u,25.3%,-21.8%,24.0%
Cc1nn(Cc2ccc(Cl)cc2Cl)c(C)c1NC(=O)C1C2CCC(O2)C1C(=O)O (stereo unspecified),x,x,-6.1%,x,-0.3%
Cc1cn2c(=O)cc(COC(=O)c3cccc(NC(=O)c4ccc(C(C)(C)C)cc4)c3)nc2s1,8.0%,2.5%,2.51µM*,8.9%,0.794µM*
CCOc1ccccc1NC(=O)CN1C(=O)C(=O)c2ccccc21,2.61µM*,u,-2.1%,-29.5%,u
CCc1ccc(C2=CC(c3c(F)cccc3Cl)n3c(nc4ccccc43)N2)cc1 (stereo unspecified),-0.3%,u,8.91µM*,u,u
O=C(NCCc1ccc(Cl)cc1)C(=O)NCC(c1ccco1)S(=O)(=O)c1ccc(Cl)cc1 (stereo unspecified),1.17µM*,u,-6.9%,u,10.4%
COCCCNC(=O)c1ccc(CSc2nc3cccnc3n2Cc2ccc(OC)cc2)cc1,u,u,3.8%,-4.0%,-25.3%
Cc1nn(-c2ccccc2)c2sc(C(=O)Nc3cccc(O)c3)cc12,11.1%,u,9.7%,u,25.1µM*
COc1ccc(CNC(=O)c2nc(S(=O)(=O)Cc3ccccc3)ncc2Cl)cc1,20.7µM*,5.32µM*,-4.2%,5.62µM*,12.6µM*
O=C(Nc1ccc(F)cc1)c1ncn(-c2ccccc2)n1,-6.3%,u,u,-18.0%,31.6µM*
COCCCNC(=O)c1c(NC(=O)c2nc(S(C)(=O)=O)ncc2Cl)sc2c1CCCC2,-29.4%,1.96µM*,-7.8%,3.55µM*,2.2%
CCOc1ccc(CNCc2c(C(=O)O)n(Cc3ccccc3F)c3cc(OC)ccc23)cc1,-3.0%,4.3%,3.4%,3.5%,-15.4%

# Bioassay records (PubChem BioAssay)
